# Data published in PubChem BioAssay (NCATS).
# “And” between values parts separate entries of the source, which are not always exact repeats. Equal entries are not always repeated. Results filed as inconclusive are left out. The source made the active and inactive calls. Unless noted, calls follow the shape of the dose curve; as a rule, active = well fitted curve in the direction sought with a large enough effect; inconclusive = small, poorly fitted or top-dose-only effect, or another doubt; inactive = no such curve, though single readings can be large; an effect the other way counts as inactive or inconclusive.
# Experiments:
# [1] = Cell Viability - LYMP2-018 (AID 985);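 also: compound exposure lasted 24 hr at 37 °C; plate controls were DMSO only for no effect and tetraoctylammonium bromide at 92 µM for full effect; nearly all actives have a fitted effect of over 50% in size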
# In short: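 Human lymphoblastoid LYMP2-018 cells, 2500/well, settled 5 hr at 37 C then exposed to compound 24 hr at 37 C; intracellular ATP measured by CellTiter-Glo luminescence. AC50 from Hill-equation concentration-response fits.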
# [2] = Cell Viability - LYMP2-020 (AID 986);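 also: plate controls were DMSO only for no effect and tetraoctylammonium bromide at 92 µM for full effect; nearly all actives have a fitted effect of over 55% in size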
# In short: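 Human lymphoblastoid LYMP2-020 cells (2500/well) preincubated 5 h at 37 C, then treated 24 h at 37 C. Viability measured as intracellular ATP by CellTiter-Glo luminescence after 30 min at room temperature; AC50 from Hill fits.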
# [3] = Cell Viability - LYMP2-022 (AID 987);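 also: 0% = DMSO alone and full effect = tetraoctylammonium bromide at 92 µM; nearly all actives have a fitted effect of over 55% in size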
# In short: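 LYMP2-022 lymphoblastoid cells (2500/well, complete medium) were treated with compounds for 24 hours at 37 C; intracellular ATP was then read by CellTiter-Glo luminescence after 30 min at room temperature. AC50 values were derived from Hill-equation fits.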
# [4] = Cell Viability - LYMP2-024 (AID 988);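 also: plate controls were DMSO only for no effect and 92 µM tetraoctylammonium bromide for full effect; nearly all actives have a fitted effect of over 60% in size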
# In short: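 Human lymphoblastoid LYMP2-024 cells (2500/well) rested 5 hr, then treated with compound for 24 hr at 37 C in complete medium. Viability was measured as intracellular ATP by CellTiter-Glo luminescence. AC50 values came from Hill-equation fits.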
# [5] = Cell Viability - LYMP2-026 (AID 989); also: % is scaled to controls: 0 for no effect and ±100 for the full control effect; nearly all actives have a fitted effect of over 50% in size
# In short: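 Human lymphoblastoid LYMP2-026 cells, 2500/well, exposed to compound 24 h at 37 C in complete medium. Viability as intracellular ATP by CellTiter-Glo luminescence; AC50 from Hill fits of qHTS concentration-response.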
# [6] = Cell Viability - LYMP1-002 - Assay at 24 hr (AID 993); also: % is scaled to controls: 0 for no effect and ±100 for the full control effect
# In short: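 Human lymphoblastoid LYMP1-002 cells (2500/well) treated 24 h at 37 °C; viability as intracellular ATP by CellTiter-Glo luminescence. Tetraoctylammonium bromide as positive control; AC50 from Hill-equation fits of qHTS concentration-response.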
# [7] = Cell Viability - LYMP1-002 - Assay at 40 hr (AID 994);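 also: 0% = DMSO only and full inhibition = 92 µM tetraoctylammonium bromide; nearly all actives have a fitted effect of over 60% in size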
# In short: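 LYMP1-002 human lymphoblastoid cells (2500/well, complete medium) were treated with compounds for 40 hr at 37 C. Intracellular ATP was measured by CellTiter-Glo luminescence, and AC50 values came from Hill-equation fits of concentration-response data; tetraoctylammonium bromide was the positive control.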
# [8] = qHTS Assay for Lipid Storage Modulators (AID 1519; calls by dose curve; as to activity change, negative = inhibition: % is scaled to controls: 0 for no effect and ±100 for the full control effect); settings: Drosophila S3 cells, BODIPY lipid droplet/cell ratio, laser cytometry, cells loaded with oleic acid
# In short: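 Cells seeded at 5,000 per well were treated with compounds over a concentration series and loaded with oleic acid (400 uM, as added). Lipid droplet fluorescence (488 nm excitation, 500-530 nm channel) was read by laser-scanning cytometry and normalized to 20 uM Triacsin C.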
# [9] = target: Alpha-galactosidase A (Homo sapiens) (UniProt P06280); assay: Counterscreen for Glucocerebrosidase Inhibitors: qHTS Assay for Human alpha-Galactosidase at pH 4.5 (AID 992); also: 0% is about no effect
# Text: (§1) NIH Chemical Genomics Center [NCGC]
# (§2) NIH Molecular Libraries Screening Centers Network [MLSCN]
# (§3) PI Name: Zheng, Wei [NIH]
# Alpha-galactosidase is a homodimeric glycoprotein that hydrolyzes the terminal alpha-galactosyl moieties from glycolipids and glycoproteins. Deficiency of this enzyme results in Fabry Disease with progressive accumulation of globotriaosylceramide and other glycosphingolipids in vascular endothelial cells that causes renal failure, myocardial infarction and stroke, and premature death in patients. It has reported that the improper folding and trafficking of alpha-galactosidase resulted from the genetic mutations may account for a significant numbers of Fabry patients. […]
# (§4) This is a fluorogenic enzyme assay with 4-Methylumbelliferyl alpha-D-galactopyranoside as the substrate and human […] as the enzyme preparation. […] 4-Methyllumbelliferone, can be excited at 365 nm and emits at 440 nm which can be detected by a standard fluorescence plate reader. […] In the AC50 values were determined from concentration-response data modeled with the standard Hill equation. […]
# (§5) (6) Detect the assay plate in a ViewLux plate reader (PerkinElmer) with Ex=365 nm and Em=440nm. […]
# [10] = target: alpha-glucosidase (Oryza sativa, rice) (UniProt Q653V4); assay: Counterscreen for Glucocerebrosidase Inhibitors: qHTS Assay for Rice alpha-Glucosidase at pH 5.0 (AID 997);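 also: 0% = full activity with enzyme and -100% = basal without enzyme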
# Text: as §1, §2, §3
# Alpha-glucosidase is responsible for hydrolysis of terminal, non-reducing 1,4-linked alpha-D-glucose residues with release of alpha-D-glucose. It is a lysosomal hydrolase that is required for the degradation of a small percentage (1-3%) of cellular glycogen in human. Deficiency of this enzyme results in glycogen-storage disease type II (GSDII), also referred to as Pompe disease, an autosomal recessive disorder. Structurally normal glycogen is accumulated in lysosomes and cytoplasm in affected patients, primarily in muscle tissues. Excessive glycogen storage within lysosomes may interrupt normal functioning of other organelles and leads to cellular injury. In turn, this leads to enlargement and dysfunction of the entire organ involved (eg, cardiomyopathy and muscle weakness). […]
# as §4, with “4-methylumbelliferyl-alpha-D-pyranoside” for “4-Methylumbelliferyl alpha-D-galactopyranoside”, “rice” for “human”, “4-methyllumbelliferone,” for “4-Methyllumbelliferone,”
# as §5
# [11] = measured here: cell count channel max response
# [12] = measured here: lipid channel max response
# Alpha-galactosidase A (Homo sapiens), sequence (P06280 whole entry, looked up): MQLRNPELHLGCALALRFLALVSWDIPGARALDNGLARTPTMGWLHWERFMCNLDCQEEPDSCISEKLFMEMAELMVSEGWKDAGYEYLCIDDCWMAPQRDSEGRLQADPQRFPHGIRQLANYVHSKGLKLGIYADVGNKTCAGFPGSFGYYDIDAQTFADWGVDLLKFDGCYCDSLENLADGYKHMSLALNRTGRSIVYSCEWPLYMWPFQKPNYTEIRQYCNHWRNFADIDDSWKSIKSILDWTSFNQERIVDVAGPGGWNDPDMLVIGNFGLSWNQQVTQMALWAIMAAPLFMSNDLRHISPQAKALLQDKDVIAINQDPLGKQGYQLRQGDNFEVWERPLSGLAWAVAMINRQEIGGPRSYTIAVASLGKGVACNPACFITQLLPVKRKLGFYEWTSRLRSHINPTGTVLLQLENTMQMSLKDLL
compound,measurement,setting,value
CCCCCCCC(=O)OCC(COC(=O)CCCCCCC)OC(=O)CCCCCCC,outcome,[1],inactive
same,outcome,[2],inactive
same,outcome,[3],inactive
same,outcome,[4],inactive
same,outcome,[5],inactive
same,outcome,[6],inactive
same,outcome,[7],inactive
CCCCC1(COC(=O)CCC(=O)O)C(=O)N(c2ccccc2)N(c2ccccc2)C1=O,"activity change, negative = inhibition",[8]; at 25.7 µM (top of the series),-3.4% (inactive)
same,"activity change, negative = inhibition",[8]; at 57.5 µM (top of the series),5.77% (inactive)
same,max response,[8]; [11],-9.42% and 23.5%
same,max response,[8]; [12],-12.6% and 36.6%
CC1CC(OC(=O)c2ccccc2O)CC(C)(C)C1 (centres undefined),outcome,[1],inactive
same,outcome,[2],inactive
same,outcome,[3],inactive
same,outcome,[4],inactive
same,outcome,[5],inactive
same,outcome,[6],inactive
same,outcome,[7],inactive
same,"activity change, negative = inhibition",[8]; at 57.5 µM (top of the series),7.41% (inactive)
same,max response,[8]; [11],1.44%
same,max response,[8]; [12],9.79%
NC(N)=NCCN1CCCCCCC1,"activity change, negative = inhibition",[8]; at 25.7 µM (top of the series),-2.42% (inactive)
same,"activity change, negative = inhibition",[8]; at 57.5 µM (top of the series),6.2% (inactive)
same,max response,[8]; [11],3.46% and 15.5%
same,max response,[8]; [12],0.449% and 29.6%
Cc1c(NC(=O)c2cccnc2)c(=O)n(-c2ccccc2)n1C,"activity change, negative = inhibition",[8]; at 25.7 µM (top of the series),-1.84% (inactive)
same,"activity change, negative = inhibition",[8]; at 57.5 µM (top of the series),5.04% (inactive)
same,max response,[8]; [11],3.68% and 18.2%
same,max response,[8]; [12],4.21% and 26.8%
O=C1c2cccc(O)c2C(=O)c2c(O)cccc21,outcome,[2],inactive
same,outcome,[3],inactive
same,outcome,[4],inactive
same,outcome,[5],inactive
same,outcome,[6],inactive
same,outcome,[7],inactive
same,"activity change, negative = inhibition",[8]; at 57.5 µM (top of the series),-5.01% (inactive)
same,max response,[8]; [11],2.23%
same,max response,[8]; [12],-1.3%
NC(=O)CC[C@@H](N)C(=O)O,outcome,[9],inactive
same,outcome,[10],inactive
NCc1ccc(S(N)(=O)=O)cc1,"activity change, negative = inhibition",[8]; at 25.7 µM (top of the series),-2.86% (inactive)
same,"activity change, negative = inhibition",[8]; at 57.5 µM (top of the series),9.84% (inactive)
same,max response,[8]; [11],-7.52% and 18.9%
same,max response,[8]; [12],-8.55% and 31.3%
O=C(c1ccccc1)C(O)c1ccccc1 (centres undefined),outcome,[1],inactive
same,outcome,[2],inactive
same,outcome,[3],inactive
same,outcome,[4],inactive
same,outcome,[5],inactive
same,outcome,[6],inactive
same,outcome,[7],inactive
CN1C(C)(C)CCCC1(C)C,outcome,[9],inactive
same,outcome,[10],inactive
same,"activity change, negative = inhibition",[8]; at 25.7 µM (top of the series),0.627% (inactive)
same,"activity change, negative = inhibition",[8]; at 57.5 µM (top of the series),10.8% (inactive)
same,max response,[8]; [11],4.18% and 13.7%
same,max response,[8]; [12],5.5% and 25.7%
CCN(CC)CCOC(=O)C(c1ccccc1)c1ccccc1,"activity change, negative = inhibition",[8]; at 25.7 µM (top of the series),-0.714% (inactive)
same,"activity change, negative = inhibition",[8]; at 57.5 µM (top of the series),-3.74% (inactive)
same,max response,[8]; [11],-10.9% and -9.85%
same,max response,[8]; [12],-13.6% and -9.37%
C=CCNC(N)=S,outcome,[1],inactive
same,outcome,[2],inactive
same,outcome,[3],inactive
same,outcome,[4],inactive
same,outcome,[5],inactive
same,outcome,[6],inactive
same,outcome,[7],inactive
CC(=O)Nc1ccc(C(=O)O)cc1,outcome,[1],inactive
same,outcome,[2],inactive
same,outcome,[3],inactive
same,outcome,[4],inactive
same,outcome,[5],inactive
same,outcome,[6],inactive
same,outcome,[7],inactive
Cc1c(NC(C)C)c(=O)n(-c2ccccc2)n1C,"activity change, negative = inhibition",[8]; at 25.7 µM (top of the series),1.53% (inactive)
same,"activity change, negative = inhibition",[8]; at 57.5 µM (top of the series),9.46% (inactive)
same,max response,[8]; [11],12.2% and 13.2%
same,max response,[8]; [12],14.1% and 25.6%
